# A number with no mark means an inactive call. Activity calls are given as the source filed them.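 The calls were made as follows: active = inhibition at or above 50% relative to wild type and mutant plate controls; inactive = inhibition below 50%.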
# Assay: inhibitors of Chlamydomonas gravitaxis, primary screen, whole organism, Chlamydomonas reinhardtii, WT vs cilia-less mutant, absorbance, 96-well (AID 463189);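 also: 0% = wild type cc124 cells in DMSO and 100% = ciliumless bld1 mutant cells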
# Conditions: OD600 absorbance, 2 days, at 10 µM, hits give high values
row,SMILES,inhibition
1,CC(=O)O[C@H]1C(=O)[C@@]2(C)C([C@H](OC(=O)c3ccccc3)[C@]3(O)C[C@H](OC(=O)[C@H](O)[C@@H](NC(=O)c4ccccc4)c4ccccc4)C(C)=C1C3(C)C)[C@]1(OC(C)=O)CO[C@@H]1C[C@@H]2O (stereo not given in full),8.47%
2,COc1ccc2[nH]cc(CCNC(C)=O)c2c1,13.5%
3,CCCCCC(O)CCCC(=O)O (stereo not given),-1.48%
4,CN1CCC2(CCN3CCc4c(oc5ccccc45)C3C2)N(C)C1=O (stereo not given),-3.27%
5,COC(=O)[C@@H]1[C@H]2C[C@H]3c4[nH]c5ccccc5c4CCN3C[C@@H]2CC[C@@H]1O,8.68%
6,CN(C)C(N)=NCCC[C@H](N)C(=O)O,11.1%
7,O=c1[nH]c2cc([N+](=O)[O-])c([N+](=O)[O-])cc2[nH]c1=O,5.09%
8,CCCCCCCCCCCCCCCCCCOC[C@H](COP(=O)([O-])OCC[N+](C)(C)C)OC,-2.43%
9,COC(=O)c1c(C)[nH]c(C)c1C(=O)c1ccccc1Cc1ccccc1,0.163%
10,NCC1OC(O[C@@H]2[C@H](O)C(OC3C(O)C(N)CC(N)C3OC3OC(CO)C(O)C(O)C3N)O[C@@H]2CO)C(N)C(O)C1O (stereo not given in full),4.9%
11,O=NN(CCCl)C(=O)NCCCl,6.33%
12,CC/C(=C(\c1ccccc1)c1ccc(OCCN(C)C)cc1)c1ccccc1,50.3% (active)
13,CC(C)C[C@H]1C(=O)N2CCC[C@H]2[C@]2(O)O[C@](NC(=O)[C@@H]3C=C4c5cccc6[nH]c(Br)c(c56)C[C@H]4N(C)C3)(C(C)C)C(=O)N12,9.22%
14,CN1C(=O)CC[C@H]1c1cccnc1,4.07%
15,O=C(O)CN(CCOCCOCCN(CC(=O)O)CC(=O)O)CC(=O)O,3.4%
16,NCCCCN,-2.36%
17,CCC1(O)CC2CN(CCc3c([nH]c4ccccc34)[C@@](C(=O)OC)(c3cc4c(cc3OC)N(C=O)C3[C@]45CCN4CC=C[C@@](CC)([C@@H](OC(C)=O)[C@]3(O)C(=O)OC)[C@H]45)C2)C1 (stereo not given in full),1.07%
18,CN(Cc1cnc2nc(N)nc(N)c2n1)c1ccc(C(=O)N[C@H](CCC(=O)O)C(=O)O)cc1,-2.58%
19,CC(C)C(=O)Nc1ccc([N+](=O)[O-])c(C(F)(F)F)c1,-17.5%
20,CN(C)c1ccc(/C=C2\C(=O)Nc3ccccc32)cc1,4.05%

row,SMILES,inhibition
1,NC(=O)c1cccc(N)c1,3.55%
2,COc1ccc(CCCOc2cc(CCn3ccnc3)ccc2OC)cc1,1.24%
3,OCc1cc(C(O)CNCCCCCCOCCCCc2ccccc2)ccc1O (stereo not given),6.68%
4,CN(Cc1cnc2nc(N)nc(N)c2n1)c1ccc(C(=O)N[C@@H](CCC(=O)O)C(=O)O)cc1,-2.7%
5,O=[N+]([O-])c1cccc2c(Br)[nH]nc12,136% (active)
6,NCCNC(=O)c1ncsc1-c1cccc(F)c1,0.32%
7,Cc1ccccc1CNc1ncnc2c1ncn2C1OC(CO)C(O)C1O (stereo not given),-2.9%
8,COc1nc(C)nc(Cl)c1NC1=NCCN1,1.2%
9,Cc1cccc(C#Cc2ccccc2)n1,8.4%
10,C[N+](C)(C)CCC(=O)c1cccc2ccccc12,7.13%
11,O=C(O)c1ccccc1Nc1ccccc1,8.09%
12,OC[C@H]1NC[C@@H](O)[C@@H]1O,-9.59%
13,NC1C=CC=C(C(=O)O)C1 (stereo not given),-4.63%
14,COc1cccc(OC)c1OCCNCC1COc2ccccc2O1 (stereo not given),0.114%
15,c1ccc2nc(C3=NCCN3)ccc2c1,108% (active)
16,NC(N)=N[C@@H](CCC(=O)O)C(=O)O,2.13%
17,CCCC(=O)NCCc1c2n(c3ccc(OC)cc13)Cc1ccccc1-2,-1.81%
18,COC1=C(OC)C(=O)c2ccccc2C1=O,159% (active)
19,O=C(/C=C/c1ccc(O)c(O)c1)OCCc1ccccc1,1.6%
20,CCC(C)N(C)C(=O)c1cc2ccccc2c(-c2ccccc2Cl)n1 (stereo not given),2.31%
